# This is a sample that favours compounds with a hit; in the whole collection about 2.3% have one here.
# DENV2 CPE = inhibitors of DENV2 cytopathic effect, primary screen, cell-based, plate reader, single concentration; DENV2-infected cells, cytopathic effect rescue; CPE inhibition, % at 9.99 µM; 350,000 compounds, 1.7% hits; AID 651640, 2012; in the data active = CPE inhibition above about 20%, passing the limit was not always enough; inconclusive = no clear call, values can overlap the other calls; tested in BHK-21 cells;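 note: 0% = median of neutral control wells and 100% = median of positive control wells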
# Rtt109 HAT inh = inhibitors of C. albicans Rtt109/Vps75 HAT, primary screen, biochemical, ThioGlo CoA-SH fluorescence, plate reader; purified Rtt109/Vps75, 4 h; 330,000 compounds, 0.16% hits; inhibition, % at 34.9 µM; Histone acetyltransferase RTT109 (Candida albicans (strain SC5314 / ATCC MYA-2876)), …;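 active = inhibition of at least 50% in every replicate; inconclusive = best replicate reaches 50% inhibition but some replicates fall short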
# Target sequence (Q5AAJ8 whole entry, looked up): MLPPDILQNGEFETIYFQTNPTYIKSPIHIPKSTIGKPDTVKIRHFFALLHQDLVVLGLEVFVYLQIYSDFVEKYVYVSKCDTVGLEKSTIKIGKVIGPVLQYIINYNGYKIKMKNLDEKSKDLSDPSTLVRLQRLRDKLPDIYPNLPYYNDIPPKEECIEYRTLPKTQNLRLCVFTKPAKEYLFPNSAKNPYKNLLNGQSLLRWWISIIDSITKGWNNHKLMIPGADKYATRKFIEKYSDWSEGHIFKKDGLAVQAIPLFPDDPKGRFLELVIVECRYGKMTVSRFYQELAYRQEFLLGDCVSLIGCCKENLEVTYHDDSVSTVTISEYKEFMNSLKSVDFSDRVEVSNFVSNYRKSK
# SIRT5 block = SIRT5 desuccinylase inhibitors, primary screen, biochemical, fluorescence imaging, single point, set 5 | NAD-dependent protein deacylase sirtuin-5, mitochondrial (Homo sapiens), Q9NXA8 | Purified SirT5, succinyl-peptide AMC, trypsin-coupled fluorescence | inhibition, % at 15 µM | 330,000 compounds, 1.1% hits; in the data active = inhibition above about 15%; inconclusive = no clear call, values can overlap the other calls
# Target sequence (Q9NXA8 whole entry, looked up): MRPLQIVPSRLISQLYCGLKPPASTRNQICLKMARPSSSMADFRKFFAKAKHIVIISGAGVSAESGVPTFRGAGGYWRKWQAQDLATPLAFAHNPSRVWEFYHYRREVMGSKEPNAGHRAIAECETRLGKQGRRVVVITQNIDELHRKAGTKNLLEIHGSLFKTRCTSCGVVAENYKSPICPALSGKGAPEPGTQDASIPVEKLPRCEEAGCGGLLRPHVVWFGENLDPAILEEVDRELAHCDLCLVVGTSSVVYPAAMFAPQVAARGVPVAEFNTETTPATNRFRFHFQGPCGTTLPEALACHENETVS
# PDI turbidity = inhibitors of human PDI, primary screen, biochemical, turbidity, single point, plate reader; Protein disulfide-isomerase (Homo sapiens), P07237; PDI insulin aggregation turbidity, A650, 90 min; inhibition, % at 10 µM; 350,000 compounds, 0.052% hits; AID 588391, 2011;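 active = mean inhibition across replicates of 30% or more, whatever share of single replicates reach that level; inconclusive = mean inhibition below 30% while every single replicate reaches 30%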
# ERp5 inh = inhibitors of ERp5-driven insulin aggregation, primary screen, biochemical, turbidity, absorbance 650 nm, single point; Protein disulfide-isomerase A6 (Homo sapiens), Q15084; 90 min; inhibition, % at 9.99 µM; 350,000 compounds, 0.05% hits; AID 651711, 2012;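 active = mean replicate inhibition above about 25%, with every replicate also reaching it, limit read from the data, passing the limit was not always enough; inconclusive = only one of those two criteria met; inactive = neither criterion met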
# * = called active by the depositor; ? = inconclusive; · = no result given; ! = repeats disagree.
SMILES,DENV2 CPE,Rtt109 HAT inh,SIRT5 block,PDI turbidity,ERp5 inh
C[C@@H]1CCCCO[C@@H](CN(C)Cc2ccccc2)[C@H](C)CN([C@@H](C)CO)C(=O)c2cc(NC(=O)Nc3cccc4ccccc34)ccc2O1,-25.6,·,-7.0,·,-4.0
C[C@@H]1CN([C@@H](C)CO)C(=O)Cc2cc(NS(=O)(=O)c3ccc(Cl)cc3)ccc2O[C@@H]1CN(C)S(=O)(=O)c1ccc(Cl)cc1,47.0*,·,3.9,·,2.1
Cc1ccc(NC(=O)CSc2nccn2C)cc1F,18.4,-2.7,1.1,9.1,2.1
COc1cccc(-c2ccc3c(c2)[C@@H]2[C@@H](CCN2S(=O)(=O)c2ccccc2C)[C@H](CO)N3C)c1,28.5*,·,7.5,·,0.9
O=C(Nc1cc(F)ccc1F)N[C@H]1CC[C@@H](CCNC(=O)c2cnccn2)O[C@@H]1CO,-7.1,·,0.5,·,6.3
Cc1ccc(S(=O)(=O)N(C)C[C@H]2OCCCC[C@H](C)Oc3ccc(NC(=O)Nc4ccc(C(F)(F)F)cc4)cc3C(=O)N([C@H](C)CO)C[C@@H]2C)cc1,55.3*,·,4.1,·,-6.9
C[C@@H]1CCCCO[C@@H](CN(C)S(C)(=O)=O)[C@H](C)CN([C@@H](C)CO)C(=O)c2cc(NC(=O)Nc3ccc(C(F)(F)F)cc3)ccc2O1,56.6*,·,1.7,·,7.4
C[C@@H]1CN([C@H](C)CO)S(=O)(=O)c2ccc(C3=CCCCC3)cc2O[C@H]1CN(C)C(=O)Cc1ccccc1,8.7,·,15.1*,·,-1.5
CC(/C=N/NC(=O)c1nn(C)c(C)c1Br)=C\c1ccccc1,25.0*,6.2,·,-8.6,4.2
Fc1ccccc1Cc1noc(CN2CCCC(CN3CCOCC3)C2)n1 (stereo not given),11.9,5.4,21.7*,-2.6,1.8
COc1ccc2nc(SC(C)C(=O)NC3CCCC3)[nH]c2c1 (stereo not given),63.7*,-8.6,-1.9,-2.2,-22.7
O=C(C1CC1)N1CC2(C1)[C@H](c1ccccc1)[C@@H](CO)N2Cc1cncnc1,11.0,·,-3.7,·,-5.3
CCOC(=O)C1(CCCc2ccccc2)CCN(C(=O)CSC)CC1,-1.8,-6.5,-6.4,5.0,0.3
C[C@H]1CCCCO[C@@H](CN(C)C(=O)Nc2ccc(F)cc2)[C@@H](C)CN([C@@H](C)CO)C(=O)c2cc(NC(=O)c3ccccc3)ccc2O1,-10.9,·,5.6,·,0.3
COc1ncnc2c1ncn2CCCN1CCN(Cc2cccc3ccccc23)CC1,0.3,·,26.4*,-4.9,-5.7
O=C(O)C[C@H]1CC[C@@H](NC(=O)CCN2CCCCC2)[C@@H](CO)O1,-2.5,·,4.8,·,-2.6
CC(=O)N(CCC(Cc1ccccc1)c1ccco1)Cc1ccco1 (stereo not given),2.4,53.0*,-4.1,10.3,-3.2
CCS(=O)(=O)Nc1ccc2c(c1)C(=O)N(C)C[C@H](OC)[C@@H](C)CN(C(=O)COC)[C@H](C)CO2,81.9*,·,-0.4,·,-0.4
COc1ccc(NC(=O)Nc2ccc3c(c2)C(=O)N([C@H](C)CO)C[C@H](C)[C@@H](CN(C)S(C)(=O)=O)O3)cc1,25.6*!,-1.7,-0.6,-10.8,-3.3
OC(CSc1nnnn1-c1ccccc1)Cn1c2ccccc2c2ccccc21 (stereo not given),21.2*,·,·,·,5.4
CC=Cc1ccc2n(c1=O)C[C@H]1[C@H](CO)[C@@H](C(=O)NCc3ccc4c(c3)OCO4)[C@@H]2N1C(=O)CC (mixture of isomers),-14.7,·,1.1,·,-2.5
Cc1cccc(C)c1-n1nnnc1C1(C)CCC(=O)N1Cc1ccco1 (stereo not given),5.1,·,-3.4,·,-8.0
CC(=O)C1=C(C)NC(SCC(N)=O)=C(C#N)C1c1sccc1C (stereo not given),-2.2,-7.1,-4.8,4.9,-5.3
CO[C@H]1CN(C)C(=O)c2ccc(NC(=O)c3ccccc3)cc2OC[C@H](C)N(C(=O)CN(C)C)C[C@H]1C,29.5*,·,2.2,·,13.2
C(=C\c1ccc(C2[C@@H]3CN(Cc4cocn4)C[C@H]2N3)cc1)/c1ccccc1 (stereo not given in full),30.5*!,·,·,·,·
SMILES,DENV2 CPE,Rtt109 HAT inh,SIRT5 block,PDI turbidity,ERp5 inh
O=C(NCC[C@H]1CC[C@@H](NS(=O)(=O)c2cccc(F)c2)[C@H](CO)O1)Nc1cc(F)ccc1F,-4.8,·,1.6,·,-3.6
C[C@@H]1CN([C@@H](C)CO)C(=O)c2cc(NC(=O)Nc3ccc(F)cc3)ccc2O[C@@H](C)CCCCO[C@@H]1CN(C)C(=O)Nc1ccc2c(c1)OCO2,23.0*,·,14.6,·,3.9
CN1C(=O)c2cc(NC(=O)c3cscn3)ccc2OC[C@@H]2O[C@@H](CC(=O)N3CCCCC3)CC[C@H]21,?,·,1.8,·,11.7
COc1ccc(NC(=O)Nc2cccc3c2O[C@H](CN(C)C(=O)Nc2ccc(OC)cc2)[C@@H](C)CN([C@@H](C)CO)C3=O)cc1,144.1*,·,1.4,·,3.9
O=C(c1ccccc1F)N1CC2(C1)[C@@H](c1ccccc1)[C@H](CO)N2CC1CC1,29.6*,·,-2.7,·,-8.6
C[C@H](CO)N1C[C@H](C)[C@@H](CN(C)S(=O)(=O)c2ccc(Cl)cc2)OCCCC[C@H](C)Oc2ccc(NC(=O)c3ccncc3)cc2C1=O,-0.7,·,6.0,·,-10.5
O=C(c1cccnc1)N1C[C@H]2[C@@H](c3ccccc31)[C@@H](CO)N2C(=O)Nc1ccc(F)cc1,-9.7,·,5.0,·,0.2
C[C@@H]1CN([C@H](C)CO)C(=O)c2cccc(NC(=O)Nc3ccc4c(c3)OCO4)c2O[C@@H]1CN(C)Cc1ccc(-c2ccccc2)cc1,-0.6,·,9.2,·,2.3
Cc1noc(C)c1NC(=O)N(C)C[C@@H]1Oc2c(cccc2N(C)C)C(=O)N([C@H](C)CO)C[C@H]1C,-7.4,·,-1.3,·,-3.0
c1ccc(CC[C@@H]2CC[C@@H](CCc3ccccc3)N2)cc1,3.1,-0.4,·,0.6,-5.8
C[C@@H]1CN([C@@H](C)CO)S(=O)(=O)c2ccc(-c3ccccc3)cc2O[C@H]1CN(C)C,6.7,·,4.4,·,1.7
CCCC(=O)Nc1ccc2c(c1)C(=O)N(C)C[C@H](OC)[C@@H](C)CN(Cc1ccc(-c3ccccn3)cc1)[C@H](C)CO2,36.4*,·,·,·,15.0
O=C(C1COc2ccccc2O1)N1CCN(c2ccccc2O)CC1 (stereo not given),-3.2,3.1,17.3*,12.4,-4.1
COc1ccc(S(=O)(=O)N(C)C[C@@H]2Oc3cc(C4=CCCC4)ccc3S(=O)(=O)N([C@H](C)CO)C[C@H]2C)cc1,-5.3,·,9.0,·,2.7
